The record followed here is ChEMBL document CHEMBL1961873, “Compounds: GSK PKIS; Assays: Nanosyn kinase panel” (2012).

Test [1] concerns the target Rho-associated protein kinase 1 (Homo sapiens) (UniProt Q13464). Particulars: at 1 µM.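 Also: reported values are mean percent inhibition of ROCK1.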
In test [2] the target is Rho-associated protein kinase 2 (Homo sapiens) (UniProt O75116). Particulars: at 0.1 µM.
Test [3] has the same target. Particulars: at 1 µM.
Test [4] concerns the target Ribosomal protein S6 kinase alpha-1 (Homo sapiens) (UniProt Q15418). Particulars: at 0.1 µM.
Test [5] shares this target. Particulars: at 1 µM.
For test [6], the target named is Ribosomal protein S6 kinase alpha-3 (Homo sapiens) (UniProt P51812). Particulars: at 0.1 µM.
For test [7] the target is unchanged. Particulars: at 1 µM.
Test [8] concerns the target Ribosomal protein S6 kinase alpha-2 (Homo sapiens) (UniProt Q15349). Particulars: at 0.1 µM.
Test [9] shares this target. Particulars: at 1 µM.
Test [10] deals with Ribosomal protein S6 kinase alpha-6 (Homo sapiens) (UniProt Q9UK32). Particulars: at 0.1 µM.
The target is the same in test [11]. Particulars: at 1 µM.
The target in test [12] is T1, Serine/threonine-protein kinase Sgk1 (Homo sapiens) (UniProt O00141).
T1 sequence (whole entry): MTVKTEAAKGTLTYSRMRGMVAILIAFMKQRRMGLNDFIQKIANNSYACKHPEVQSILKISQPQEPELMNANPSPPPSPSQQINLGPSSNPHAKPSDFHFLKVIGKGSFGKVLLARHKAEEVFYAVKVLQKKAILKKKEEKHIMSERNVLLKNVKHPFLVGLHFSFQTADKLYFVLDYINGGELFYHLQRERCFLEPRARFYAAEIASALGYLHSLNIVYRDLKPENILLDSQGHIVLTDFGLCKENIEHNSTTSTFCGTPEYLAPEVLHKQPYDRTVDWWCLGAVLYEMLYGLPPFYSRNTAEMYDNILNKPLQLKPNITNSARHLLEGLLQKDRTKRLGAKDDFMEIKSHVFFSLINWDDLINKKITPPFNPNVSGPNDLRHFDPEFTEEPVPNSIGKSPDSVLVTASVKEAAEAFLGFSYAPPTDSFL
Particulars: at 0.1 µM.

For test [13], the target named is T1, Serine/threonine-protein kinase Sgk1 (Homo sapiens). Particulars: at 1 µM.
Test [14] has as its target T2, Serine/threonine-protein kinase Sgk2 (Homo sapiens) (UniProt Q9HBY8).
T2 sequence (whole entry): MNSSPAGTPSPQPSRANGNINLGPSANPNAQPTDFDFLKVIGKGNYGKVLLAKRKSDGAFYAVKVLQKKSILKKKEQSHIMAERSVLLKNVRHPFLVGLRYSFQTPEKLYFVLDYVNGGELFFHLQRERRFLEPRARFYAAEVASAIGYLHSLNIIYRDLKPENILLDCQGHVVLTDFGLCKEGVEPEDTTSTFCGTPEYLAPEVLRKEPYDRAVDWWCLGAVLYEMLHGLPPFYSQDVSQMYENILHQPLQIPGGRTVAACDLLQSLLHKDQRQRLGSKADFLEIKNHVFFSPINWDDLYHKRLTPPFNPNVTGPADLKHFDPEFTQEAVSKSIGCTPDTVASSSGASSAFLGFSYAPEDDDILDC
Particulars: at 0.1 µM.

Test [15] concerns the target T2, Serine/threonine-protein kinase Sgk2 (Homo sapiens). Particulars: at 1 µM.
Test [16] concerns the target T3, Serine/threonine-protein kinase Sgk3 (Homo sapiens) (UniProt Q96BR1).
T3 sequence (whole entry): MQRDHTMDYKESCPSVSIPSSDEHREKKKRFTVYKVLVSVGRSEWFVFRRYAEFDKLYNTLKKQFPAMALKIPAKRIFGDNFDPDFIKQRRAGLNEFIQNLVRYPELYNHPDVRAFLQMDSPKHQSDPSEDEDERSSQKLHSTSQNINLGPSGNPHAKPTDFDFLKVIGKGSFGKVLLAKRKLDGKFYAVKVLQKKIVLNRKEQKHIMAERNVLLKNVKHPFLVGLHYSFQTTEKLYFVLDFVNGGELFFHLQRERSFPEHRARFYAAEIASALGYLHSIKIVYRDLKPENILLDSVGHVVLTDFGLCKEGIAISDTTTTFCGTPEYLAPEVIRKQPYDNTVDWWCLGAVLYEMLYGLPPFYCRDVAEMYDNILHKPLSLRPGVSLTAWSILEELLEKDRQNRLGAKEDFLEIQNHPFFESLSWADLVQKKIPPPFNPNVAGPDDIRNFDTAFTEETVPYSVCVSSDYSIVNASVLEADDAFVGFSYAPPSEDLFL
Particulars: at 0.1 µM.

Test [17] has as its target T3, Serine/threonine-protein kinase Sgk3 (Homo sapiens). Particulars: at 1 µM.
The target in test [18] is 5'-AMP-activated protein kinase catalytic subunit alpha-1 (Homo sapiens) (UniProt Q13131). Particulars: at 0.1 µM.
For test [19] the target is unchanged. Particulars: at 1 µM.
The target of test [20] is 5'-AMP-activated protein kinase catalytic subunit alpha-2 (Homo sapiens) (UniProt P54646). Particulars: at 0.1 µM.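 Also: mean inhibition measured on the AMPK complex of alpha2, beta1 and gamma1 subunits.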

Chain of Ribosomal protein S6 kinase alpha-1 (Homo sapiens) (Q15418 whole entry): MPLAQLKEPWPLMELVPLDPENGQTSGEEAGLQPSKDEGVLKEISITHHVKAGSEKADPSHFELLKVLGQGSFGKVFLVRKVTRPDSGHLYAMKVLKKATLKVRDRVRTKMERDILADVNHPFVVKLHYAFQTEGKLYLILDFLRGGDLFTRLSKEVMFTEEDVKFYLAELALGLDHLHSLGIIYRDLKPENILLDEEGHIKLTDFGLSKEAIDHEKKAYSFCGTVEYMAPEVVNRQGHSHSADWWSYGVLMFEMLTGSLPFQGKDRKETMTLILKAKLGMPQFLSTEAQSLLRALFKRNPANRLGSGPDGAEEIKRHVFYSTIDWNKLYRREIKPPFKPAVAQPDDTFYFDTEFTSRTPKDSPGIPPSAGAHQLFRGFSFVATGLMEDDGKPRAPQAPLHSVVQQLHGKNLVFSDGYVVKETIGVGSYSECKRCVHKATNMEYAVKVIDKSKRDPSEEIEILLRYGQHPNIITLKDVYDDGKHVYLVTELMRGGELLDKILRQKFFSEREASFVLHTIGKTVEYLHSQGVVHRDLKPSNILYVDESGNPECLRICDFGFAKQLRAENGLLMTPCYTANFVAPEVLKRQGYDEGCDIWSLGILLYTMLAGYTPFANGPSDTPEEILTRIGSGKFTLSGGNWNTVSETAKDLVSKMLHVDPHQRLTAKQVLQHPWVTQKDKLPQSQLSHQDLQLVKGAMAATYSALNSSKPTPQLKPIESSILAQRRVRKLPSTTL
Chain of Rho-associated protein kinase 1 (Homo sapiens) (Q13464 2-1354 limits assumed): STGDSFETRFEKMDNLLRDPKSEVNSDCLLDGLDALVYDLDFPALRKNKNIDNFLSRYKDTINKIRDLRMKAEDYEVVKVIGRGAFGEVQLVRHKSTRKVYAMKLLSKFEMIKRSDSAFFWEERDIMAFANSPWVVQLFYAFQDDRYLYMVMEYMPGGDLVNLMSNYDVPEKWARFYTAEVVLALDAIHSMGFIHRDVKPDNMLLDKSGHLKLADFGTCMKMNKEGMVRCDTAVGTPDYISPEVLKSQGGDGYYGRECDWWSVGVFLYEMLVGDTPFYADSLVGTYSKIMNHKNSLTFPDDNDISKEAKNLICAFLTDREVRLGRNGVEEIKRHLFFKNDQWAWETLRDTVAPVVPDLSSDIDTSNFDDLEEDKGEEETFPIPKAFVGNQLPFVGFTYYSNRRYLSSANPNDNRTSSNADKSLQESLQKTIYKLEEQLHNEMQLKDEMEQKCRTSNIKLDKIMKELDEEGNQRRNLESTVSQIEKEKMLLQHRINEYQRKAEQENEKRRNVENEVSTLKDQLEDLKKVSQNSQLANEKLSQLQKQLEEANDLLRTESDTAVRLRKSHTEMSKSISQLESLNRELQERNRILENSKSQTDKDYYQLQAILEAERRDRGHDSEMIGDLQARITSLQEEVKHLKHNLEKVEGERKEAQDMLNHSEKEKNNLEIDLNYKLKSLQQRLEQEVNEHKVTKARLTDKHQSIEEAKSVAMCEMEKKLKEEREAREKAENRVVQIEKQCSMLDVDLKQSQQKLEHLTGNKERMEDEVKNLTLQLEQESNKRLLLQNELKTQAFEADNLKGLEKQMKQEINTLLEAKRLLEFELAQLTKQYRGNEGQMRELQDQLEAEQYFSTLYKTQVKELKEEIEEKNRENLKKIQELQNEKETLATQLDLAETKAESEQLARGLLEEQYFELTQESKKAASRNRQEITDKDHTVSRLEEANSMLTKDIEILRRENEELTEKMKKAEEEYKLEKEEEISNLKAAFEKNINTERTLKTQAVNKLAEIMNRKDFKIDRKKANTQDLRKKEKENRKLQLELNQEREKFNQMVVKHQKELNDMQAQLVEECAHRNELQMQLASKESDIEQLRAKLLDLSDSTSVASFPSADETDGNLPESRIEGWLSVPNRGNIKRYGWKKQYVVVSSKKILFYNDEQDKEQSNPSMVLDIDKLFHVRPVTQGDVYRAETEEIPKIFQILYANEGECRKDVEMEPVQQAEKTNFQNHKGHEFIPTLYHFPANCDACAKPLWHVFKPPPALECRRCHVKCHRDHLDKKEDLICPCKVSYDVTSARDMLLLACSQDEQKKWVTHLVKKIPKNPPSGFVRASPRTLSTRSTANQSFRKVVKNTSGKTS
Chain of Rho-associated protein kinase 2 (Homo sapiens) (O75116 whole entry, looked up): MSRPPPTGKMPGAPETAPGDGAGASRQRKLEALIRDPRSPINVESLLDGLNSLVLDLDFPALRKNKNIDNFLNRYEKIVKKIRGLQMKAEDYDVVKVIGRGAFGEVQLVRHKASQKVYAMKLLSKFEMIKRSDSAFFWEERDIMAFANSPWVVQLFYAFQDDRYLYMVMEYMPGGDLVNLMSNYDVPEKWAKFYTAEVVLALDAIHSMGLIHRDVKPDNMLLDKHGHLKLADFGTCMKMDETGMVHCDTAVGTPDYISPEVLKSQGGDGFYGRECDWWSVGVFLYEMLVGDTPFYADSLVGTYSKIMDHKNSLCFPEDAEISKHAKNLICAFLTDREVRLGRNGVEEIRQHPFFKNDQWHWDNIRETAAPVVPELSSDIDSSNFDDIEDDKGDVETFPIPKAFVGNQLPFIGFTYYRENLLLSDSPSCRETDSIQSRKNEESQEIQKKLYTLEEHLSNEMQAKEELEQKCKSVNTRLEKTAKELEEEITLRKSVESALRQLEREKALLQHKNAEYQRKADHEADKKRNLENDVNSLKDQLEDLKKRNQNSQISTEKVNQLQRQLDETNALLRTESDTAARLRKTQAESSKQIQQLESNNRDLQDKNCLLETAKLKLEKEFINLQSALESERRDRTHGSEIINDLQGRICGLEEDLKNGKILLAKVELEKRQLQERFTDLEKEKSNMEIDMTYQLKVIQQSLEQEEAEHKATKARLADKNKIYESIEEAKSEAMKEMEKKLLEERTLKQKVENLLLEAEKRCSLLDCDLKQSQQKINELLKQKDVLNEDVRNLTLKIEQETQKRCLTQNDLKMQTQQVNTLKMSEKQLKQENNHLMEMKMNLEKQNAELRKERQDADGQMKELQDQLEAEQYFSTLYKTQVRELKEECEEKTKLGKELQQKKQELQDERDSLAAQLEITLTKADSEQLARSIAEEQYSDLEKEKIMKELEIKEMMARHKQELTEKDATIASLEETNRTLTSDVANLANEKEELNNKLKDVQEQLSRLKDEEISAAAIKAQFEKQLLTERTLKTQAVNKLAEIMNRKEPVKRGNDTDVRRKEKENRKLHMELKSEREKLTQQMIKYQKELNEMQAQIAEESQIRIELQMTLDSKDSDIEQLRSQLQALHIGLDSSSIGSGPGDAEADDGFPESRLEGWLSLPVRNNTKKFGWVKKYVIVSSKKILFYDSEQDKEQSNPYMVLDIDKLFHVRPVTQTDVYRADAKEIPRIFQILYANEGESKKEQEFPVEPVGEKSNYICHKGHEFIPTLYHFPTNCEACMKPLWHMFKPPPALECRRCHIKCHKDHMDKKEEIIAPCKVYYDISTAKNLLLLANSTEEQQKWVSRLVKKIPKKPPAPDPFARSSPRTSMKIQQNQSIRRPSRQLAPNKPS
Chain of Ribosomal protein S6 kinase alpha-3 (Homo sapiens) (P51812 whole entry): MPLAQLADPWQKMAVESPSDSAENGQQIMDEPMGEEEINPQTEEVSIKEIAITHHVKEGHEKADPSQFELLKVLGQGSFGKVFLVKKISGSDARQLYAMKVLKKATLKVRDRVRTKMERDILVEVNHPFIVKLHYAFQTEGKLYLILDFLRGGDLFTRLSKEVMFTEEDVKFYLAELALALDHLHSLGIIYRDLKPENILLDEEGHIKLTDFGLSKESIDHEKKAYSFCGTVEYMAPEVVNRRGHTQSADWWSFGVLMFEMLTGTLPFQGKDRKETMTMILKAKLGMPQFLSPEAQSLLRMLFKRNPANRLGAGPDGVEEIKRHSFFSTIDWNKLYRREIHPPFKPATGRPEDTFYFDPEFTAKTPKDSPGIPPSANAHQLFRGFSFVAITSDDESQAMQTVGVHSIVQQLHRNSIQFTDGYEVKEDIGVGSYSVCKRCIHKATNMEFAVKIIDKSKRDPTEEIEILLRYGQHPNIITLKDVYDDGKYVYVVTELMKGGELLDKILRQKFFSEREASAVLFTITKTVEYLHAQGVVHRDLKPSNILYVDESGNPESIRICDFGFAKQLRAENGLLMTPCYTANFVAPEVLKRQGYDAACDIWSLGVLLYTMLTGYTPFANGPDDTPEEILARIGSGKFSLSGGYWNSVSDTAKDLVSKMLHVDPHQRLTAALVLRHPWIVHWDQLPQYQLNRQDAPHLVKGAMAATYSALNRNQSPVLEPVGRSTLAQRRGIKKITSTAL
Chain of Ribosomal protein S6 kinase alpha-6 (Homo sapiens) (Q9UK32 whole entry): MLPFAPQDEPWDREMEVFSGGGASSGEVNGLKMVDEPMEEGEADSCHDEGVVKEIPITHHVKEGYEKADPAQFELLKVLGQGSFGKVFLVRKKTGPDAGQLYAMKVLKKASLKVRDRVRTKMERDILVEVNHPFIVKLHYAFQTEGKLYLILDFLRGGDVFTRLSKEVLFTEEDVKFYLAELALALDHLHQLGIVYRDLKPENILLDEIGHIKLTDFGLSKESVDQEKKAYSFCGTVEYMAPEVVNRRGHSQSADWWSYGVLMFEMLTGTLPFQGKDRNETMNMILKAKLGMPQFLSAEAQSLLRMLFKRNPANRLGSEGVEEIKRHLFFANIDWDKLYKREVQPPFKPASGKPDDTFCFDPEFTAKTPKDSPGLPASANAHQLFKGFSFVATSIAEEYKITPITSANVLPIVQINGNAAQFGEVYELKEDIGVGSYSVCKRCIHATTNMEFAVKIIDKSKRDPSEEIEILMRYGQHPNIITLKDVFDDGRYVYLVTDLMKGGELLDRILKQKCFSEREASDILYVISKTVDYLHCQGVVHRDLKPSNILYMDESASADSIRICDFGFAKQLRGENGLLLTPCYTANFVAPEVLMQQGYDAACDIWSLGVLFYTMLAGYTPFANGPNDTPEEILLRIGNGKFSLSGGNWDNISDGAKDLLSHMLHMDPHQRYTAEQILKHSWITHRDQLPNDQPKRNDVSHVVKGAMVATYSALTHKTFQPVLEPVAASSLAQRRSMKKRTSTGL

For orientation: inhibition means the change of the read-out against control, counted positive when it falls. Regarding `O=C(Nc1n[nH]c2nc(-c3ccc(O)cc3)c(Br)cc12)C1CC1`, the inhibition in [1] came to 1.33%; in test [2], 4.18%; in test [3], 6.43%; in test [4], 7.28%; in test [5], 33%; in test [6], 10.3%. Moreover, the inhibition in test [7] came to 44.8%; in test [8], 22.4%; in test [9], 70.6%; in test [10], 16.4%; in [11], 59.7%; in test [12], 3.83%. Besides, the inhibition was 12.1% in test [13]; 6.54% in test [14]; 24.8% in test [15]; 5.88% in test [16]; 16.7% in test [17]; 5.78% in [18]. Also, the inhibition in test [19] was 20.1%; in test [20], 4.36%.
For the molecule `Fc1ccc(-c2c(-c3ccncc3)nc3n2CCS3)cc1`, the inhibition in test [1] was determined as 13.8%; in [2] it was 11.2%; in test [3], 16.1%; in [4], 3.39%; in test [5] it was 6.17%; in test [6], 3.04%. For the same molecule, the inhibition in test [7] turned out to be 6%; in [8], 2.43%; in test [9] it was 3.27%; in test [10] it was 1.3%; in test [11] it was 2.25%; in test [12] it was 3.2%. In addition, the inhibition is 4.05% in test [13]; 1.42% in [14]; 3.7% in test [15]; 1.96% in test [16]; 5.06% in test [17]; 3.33% in [18]. The inhibition in test [19] turned out to be 6.81%; in test [20] it was 3.93%.
Turning to `NCc1ccc(-n2c(-c3nonc3N)nc3cnccc32)cc1`, the inhibition is 90.5% in test [1]; 82.9% in [2]; 92.9% in test [3]; 56.2% in test [4]; 87.9% in test [5]; 43.4% in [6]. In addition, the inhibition in [7] was determined as 81.4%; in test [8], 55.5%; in test [9], 91.4%; in test [10], 10%; in test [11], 36.2%; in test [12] it was 5.32%. Besides, the inhibition in [13] worked out at 11.7%; in [14], 5.18%; in [15], 17.3%; in test [16] it was 3.68%; in test [17], 28.2%; in test [18], 5.3%. Also, the results for the inhibition in [19] and in [20] were 7.27% and 6.07%, respectively.
For `COc1cc(Nc2ncc(-c3ccccc3)o2)cc(OC)c1OC`, the inhibition is 1.85% in test [1]; -0.74% in test [2]; 3.74% in test [3]; 0.23% in test [4]; 3.07% in test [5]; 0.02% in test [6]. The inhibition in test [7] was 2.83%; in [8] it was 0.65%; in test [9] it was 6.88%; in [10] it was 0.47%; in [11], 6.6%; in [12], 1.24%. The inhibition was 5.44% in test [13]; 3.15% in [14]; 1.18% in [15]; 0.24% in [16]; 0.29% in test [17]; 0.26% in test [18]. Moreover, the inhibition came to 9.16% in [19] and 5% in test [20].
Consider `C[C@@H](Oc1cc(-n2cnc3ccc(OCC4CCN(C)CC4)cc32)sc1C(N)=O)c1ccccc1Cl`, for which the inhibition in test [1] turned out to be 7.23%; in test [2] it was 3.44%; in test [3] it was 9.54%; in test [4] it was 3.39%; in [5], 16.8%; in test [6], 4.17%. Besides, the inhibition in test [7] is 22.5%; in [8], 5.72%; in [9] it was 22.4%; in test [10], 8.06%; in test [11] it was 42.4%; in [12] it was 2.62%. Besides, the inhibition in test [13] amounted to 4.04%; in [14] it was 4.94%; in [15], 3.37%; in [16], 2.38%; in test [17], 3.66%; in test [18], 6.05%. In addition, the values for the inhibition in [19] and in [20] were 24.5% and 8.96%, respectively.
Take `CCc1ccc(Oc2nccc(-c3c(-c4ccc(F)cc4)ncn3C3CCNCC3)n2)cc1`: the inhibition in test [1] worked out at 3.4%; in [2], 2.09%; in [3], 3.7%; in test [4] it was 2.14%; in [5], 3.42%; in test [6], 3.03%. The inhibition was 4.07% in test [7]; 3.08% in [8]; 3.54% in test [9]; 3.18% in test [10]; 3.1% in [11]; -1.02% in [12]. The inhibition in [13] was 1.21%; in test [14], -0.69%; in test [15], 1.93%; in test [16], -0.71%; in [17], 1.87%; in test [18] it was 5.5%. In addition, the inhibition in test [19] was 8.69%; in test [20], 5.08%.
As for `CCS(=O)(=O)c1ccc(OC)c(Nc2ncc(-c3cccc(-c4ccccc4F)c3)o2)c1`, the inhibition in [1] came out at 1.4%; in test [2] it was 1.1%; in test [3], 1%; in [4], 0.18%; in [5], 1.38%; in test [6], 0.3%. Moreover, the inhibition in test [7] is 0.84%; in test [8] it was 0.3%; in test [9], 2.3%; in test [10] it was -0.01%; in test [11] it was 0.75%; in test [12] it was 1.23%. For the same molecule, the inhibition in test [13] is 0.04%; in test [14] it was 1.37%; in test [15], 1.29%; in [16] it was -0.5%; in [17], -0.32%; in test [18], 0.4%. In addition, the inhibition is 0.95% in test [19] and 1.79% in test [20].
As for `COC(=O)Nc1nc2ccc(Sc3ccc(NC(=O)Nc4cc(C(F)(F)F)ccc4F)cc3)cc2[nH]1`, the inhibition was -0.72% in [1]; 0.53% in test [2]; -0.19% in test [3]; -0.4% in test [4]; 0.24% in test [5]; -0.27% in [6]. Besides, the inhibition was -1.87% in test [7]; 47.7% in [8]; 2.97% in [9]; 48.6% in test [10]; 0.24% in test [11]; 0.54% in test [12]. Further, the inhibition in test [13] was 4.52%; in test [14], 0.41%; in [15] it was 0.74%; in test [16], -0.29%; in test [17], 0.03%; in test [18], 0.86%. The inhibition in test [19] was 0.23%; in [20] it was -4.11%.
As for `COc1cc(C)c(N(C)C(=O)CN(C)C)cc1Nc1nc(Nc2cccc(F)c2C(N)=O)c2cc[nH]c2n1`, the inhibition was 1.48% in test [1]; 0.89% in test [2]; -0.53% in test [3]; 1.17% in test [4]; 3.02% in test [5]; 1.14% in [6]. Further, the inhibition is 1.43% in test [7]; 1.84% in [8]; 2.69% in test [9]; 1.67% in test [10]; 4.74% in test [11]; 1.3% in [12]. The inhibition in [13] was 0.1%; in test [14], -3%; in test [15] it was 3.7%; in [16], 0.02%; in test [17], 0.78%; in test [18], 1.44%. For the same molecule, the inhibition is 0.94% in [19] and -0.28% in [20].
On to `NS(=O)(=O)c1ccc(N/N=C2\C(=O)Nc3ccc(C(=O)NCCCn4ccnc4)cc32)cc1`, for which the inhibition in [1] is 8.77%; in test [2] it was 5.67%; in test [3], 25.4%; in [4], 2.58%; in test [5] it was 7.85%; in test [6], 2.08%. The inhibition in test [7] was found to be 9.61%; in [8] it was 3.97%; in test [9], 12.8%; in test [10] it was 3.05%; in test [11] it was 13%; in test [12], 5.02%. Besides, the inhibition in test [13] was 14.6%; in test [14] it was 2.07%; in [15], 7.54%; in test [16] it was 3.25%; in test [17], 6.44%; in test [18], 18%. The results for the inhibition in test [19] and in test [20] were 64.4% and 5.78%, respectively.
For the molecule `Fc1ccc(-c2nc3n(c2-c2ccncc2)CCS3)cc1`, the inhibition in [1] was found to be 4.54%; in test [2], 2.98%; in test [3], 5.06%; in [4], 3.03%; in test [5] it was 2.88%; in test [6], 1.5%. Besides, the inhibition in [7] is 1.71%; in test [8], 3.31%; in test [9], 4.36%; in test [10], 2.72%; in test [11], 3.9%; in test [12] it was 3.17%. The inhibition is 4.66% in [13]; 2.05% in test [14]; 4.96% in [15]; 1.96% in test [16]; 2.6% in [17]; 2.91% in test [18]. The inhibition was 2.64% in test [19] and 4.5% in test [20].
